The values that follow come from PubChem BioAssay.

In general, inhibition refers to the share of the control response that was lost under treatment.

The source made the active and inactive calls. No rule for the calls is given here.

Chain of Pantothenate synthetase (Mycobacterium tuberculosis (strain ATCC 25618 / H37Rv)) (P9WIL5 whole entry, looked up): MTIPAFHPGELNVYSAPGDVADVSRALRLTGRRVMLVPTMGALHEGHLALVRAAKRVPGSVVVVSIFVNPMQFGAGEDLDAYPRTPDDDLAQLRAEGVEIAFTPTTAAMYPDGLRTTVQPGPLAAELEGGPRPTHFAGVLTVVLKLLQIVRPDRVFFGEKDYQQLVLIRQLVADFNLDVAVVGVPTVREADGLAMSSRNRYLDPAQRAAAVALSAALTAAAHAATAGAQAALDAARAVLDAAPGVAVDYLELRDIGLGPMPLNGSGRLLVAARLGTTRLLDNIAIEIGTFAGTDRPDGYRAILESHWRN

The experiment addresses Pantothenate synthetase (Mycobacterium tuberculosis (strain ATCC 25618 / H37Rv)) (UniProt P9WIL5). Kind of experiment: Recombinant Mtb pantothenate synthetase (PanC) inhibitors, coupled enzyme, confirmatory (AID 375).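 Also: 0% = full reaction with vehicle and 100% = no enzyme background.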 As to conditions: coupled enzyme assay; at 10 µM, stronger effect = higher value.
As for `Cc1ccc(-c2oc3ccccc3c(=O)c2O)cc1`, the inhibition was 0% (inactive).

As for `COc1ccc(N2C(=O)c3cccc4cccc(c34)C2=O)nn1`, the inhibition was 0% (inactive).

Take `O=C(OCc1nnc(-c2ccccc2)o1)c1ccc2ccccc2n1`: the inhibition was 1% (inactive).

As for `COc1ccc2c(c1OC)C(=O)N(c1ccc3c(c1)CCC3)C2=O`, the inhibition was 2% (inactive).

`Cc1cccc2cc(CN(Cc3nnnn3C3CCCC3)C3CCCCC3)c(=O)[nH]c12`: the inhibition is 4% (inactive).

Consider `COc1ccc(C(=O)NCC(=O)NC2=NCCS2)cc1`, for which the inhibition is 0% (inactive).

In the case of `COc1ccccc1S(=O)(=O)Cc1ccc(C(=O)NCCN2CCCCCC2)o1`, the inhibition was 0% (inactive).

In the case of `Cc1cc(=O)oc2cc(OCC#N)ccc12`, the inhibition is 0% (inactive).

Take `O=C(Nc1nc(-c2cccs2)cs1)c1cccc(S(=O)(=O)N2CCCCC2)c1`: the inhibition is 0% (inactive).

With `Cc1cc(C(=O)Nc2ccc(S(=O)(=O)Nc3onc(C)c3C)cc2)cs1`, the inhibition is 4% (inactive).

In the case of `CCCn1c(SCC(=O)NCCc2ccccc2)nnc1-c1ccccn1`, the inhibition is 6% (inactive).

In the case of `O=C1CCCC2=C1C(c1cccc(Br)c1)n1nc(-c3ccco3)nc1N2` (stereo not given), the inhibition is 0% (inactive).

As to `Cn1c(=O)cc(OCC(=O)NCCCN2CCN(Cc3ccccc3)CC2)c2ccccc21`, the inhibition is 0% (inactive).

Regarding `N#Cc1nc(-c2ccco2)oc1N1CCN(c2cccc(Cl)c2)CC1`, the inhibition is 6% (inactive).

With `COC(=O)c1ccc(CNC(=O)CSc2nc3sc(C)c(C)c3c(=O)n2C)o1`, the inhibition was 0% (inactive).

Regarding `O=c1oc2ccccc2cc1NCc1ccccc1O`, the inhibition was 0% (inactive).

With `OCC#CCSc1nnc(-c2ccccc2Br)o1`, the inhibition was 0% (inactive).

Take `COc1cccc(NC(=O)CSc2nnc(-c3cc(-c4ccccn4)nc4ccccc34)o2)c1`: the inhibition was 2% (inactive).

Consider `COc1ccc(C(=O)NCCC(C)C)cc1S(=O)(=O)N1CCOCC1`, for which the inhibition was 9% (inactive).

For the compound `COCCNC(=O)CN(C)S(=O)(=O)c1ccc(Br)cc1`, the inhibition was 0% (inactive).

`Cc1nc(NCc2ccc3c(c2)OCO3)c2oc3ccccc3c2n1`: the inhibition was 1% (inactive).

As for `COc1ccc(C2C=C(c3ccccc3)Nc3ncnn32)cc1` (stereo not given), the inhibition was 4% (inactive).

For the compound `O=C(CN1CCN(Cc2ccccc2)CC1)NCC1COc2ccccc2O1` (stereo not given), the inhibition was 0% (inactive).

For `C=CCSc1nc2c(c(=O)[nH]c(=O)n2C)n1CC`, the inhibition is 2% (inactive).

Regarding `Cc1ccc2c(C(=O)CN3CCSCC3)c(C)[nH]c2c1`, the inhibition is 0% (inactive).

`COc1ccc2ccccc2c1CN1CCN(C)CC1`: the inhibition is 3% (inactive).

As to `Cc1ccc(-c2nn3c(C)nnc3s2)cc1N`, the inhibition is 0% (inactive).

Regarding `Cc1nc2ccc(C(=O)O)cc2c2c1CC(C)S2` (stereo not given), the inhibition was 0% (inactive).

With `Cn1c(SCc2cccc3ccccc23)nnc1-c1ccco1`, the inhibition was 0% (inactive).

Take `CCOC(=O)C1CCN(C(=O)CSc2n[nH]c(=O)[nH]c2=O)CC1`: the inhibition was 0% (inactive).

As to `CCOc1ccc(Oc2nc(Nc3ccc(C)cc3)nc(N(C)C)n2)nn1`, the inhibition was 0% (inactive).

With `CCCNC(=O)Nc1ccccc1C(=O)Nc1ccc(OC)cc1`, the inhibition is 2% (inactive).

`CC(=O)Nc1c(I)c(NC(C)=O)c(I)c(C(=O)O)c1I`: the inhibition is 1% (inactive).

Take `O=C(COc1ccccc1)Nc1ccccc1N1CCN(c2ccccc2)CC1`: the inhibition is 2% (inactive).

For the compound `Cc1nc2ccccn2c(=O)c1CCN1CCC(C(=O)c2ccc(F)cc2)CC1`, the inhibition is 0% (inactive).

On to `CCc1cccc(NS(=O)(=O)c2c(C)n[nH]c2C)c1`, for which the inhibition was 0% (inactive).

Take `Cc1ccc(C)n1-c1ccc(-n2cnnn2)cc1`: the inhibition was 2% (inactive).

For `COc1cc(=O)[nH]c(SCc2c(F)c(F)c(F)c(F)c2F)n1`, the inhibition was 2% (inactive).

For the compound `NC(=O)C1CCN(C(=O)c2cc3n(n2)C(C(F)(F)F)CC(c2ccco2)N3)CC1` (stereo not given), the inhibition was 0% (inactive).

On to `Cc1nnc(SCC(=O)NC(C)(C)C)n1CCc1ccccc1`, for which the inhibition was 0% (inactive).
